Drawing on PubChem BioAssay (Tox21), this text covers outcome for 40 compounds.

Calls of active or inactive are those of the source. The call rests on the fitted dose curve; in most records, active means well fitted curve in the direction sought with a large enough effect in the repeat runs; inconclusive means weak or mixed curves; inactive means flat fitted curve, though single readings scatter.

This assay is described as follows: qHTS assay to test for compound auto fluorescence at 535 nm (green) in HEK293 cells (AID 720680). Conditions: green autofluorescence 485/535 nm; series mostly up to 91.3 µM. An excerpt: U.S. Tox21 Program National Center for Advancing Translational Sciences [NCATS] NIH Chemical Genomics Center [NCGC] U.S. Environmental Protection Agency [EPA] National Institutes of Environmental Health Sciences [NIEHS] National Toxicology Program [NTP] U.S. Food and Drug Administration [FDA] Tox21 Assay Overview: Compound auto fluorescence often interferes with screening of the compound library against various biological targets and signaling pathways. Some of these compounds may have fluorophoric properties. Such properties may interfere with the assay outputs resulting in false positives and/or negatives. To decrease such complications and ensure the compound activities are relevant in terms of biological response, the Tox21 10K compound library was screened for auto fluorescence. From the fluorophores used as reporter signals in our screening assays, the auto fluorescence equivalencies of compounds against three fluorophores have been evaluated: Triamterene, Fluorescein and Rose Bengal sodium for blue, green and red fluorescence, respectively. The fluorescence intensities were measured using Excitation/Emission wavelengths at 405/460nm, 485/535nm and 540/590nm for blue, green and red labels, respectively. This assay includes the green fluorescence data.
Tox21 Assay Protocol Summary: 2,000 HEK293 cells in 5 uL of culture medium containing 10% dialyzed FBS per well were dispensed into black wall/clear bottom 1536-well plates using a Multidrop Combi Dispenser (Thermo Scientific). The assay plates were incubated for 4-5 hr at 37C to allow cell attachment to the well bottom, followed by the transfer of 23 nL compound or DMSO vehicle by a pintool work station (Kalypsys, San Diego, CA). After the assay plates were incubated overnight at 37C and 5% CO2, fluorescence intensities in the assay plates were measured by an Envision (PerkinElmer, Shelton, CT) plate reader using three labels for measuring blue, green and red fluorescence at […] 460, 535 and 590nm respectively.
In general terms: qHTS replaces the single test concentration by a dilution series.
Consider `CSCCC=O`, for which the call was inactive. Next, `CC(=O)OCC(=O)[C@@]12N=C(C)O[C@@H]1C[C@H]1[C@@H]3CCC4=CC(=O)C=C[C@]4(C)[C@H]3[C@@H](O)C[C@@]12C`: “inactive”; `COc1ccc(Nc2ccccc2)c(C)c1`: “inactive”; `CCOC(=O)NNc1nncc2ccccc12`: “inactive”.

On to `CCCCCCCCC/C=C/CC1CC(=O)OC1=O` (stereo not given), for which the compound was called inactive. Next, `O=[N+]([O-])c1ccc(/C=C/c2ccc([N+](=O)[O-])cc2S(=O)(=O)O)c(S(=O)(=O)O)c1`: “inactive”; `CCN(CC)c1ccc(C(=O)c2ccccc2C(=O)O)c(O)c1`: “inactive”. Consider `C=CCNC(N)=S`, for which the compound was classed as inactive. `CCCCCCCCCCCCCCO`: the call was inactive. Next, `C=C(C)C(=O)OCCOCCOCCOC(=O)C(=C)C`: “inactive”; `CCCCC(CC)CO` (stereo not given): “inactive”. Next, `CC(c1cc2ccccc2s1)N(O)C(N)=O` (stereo not given): “inactive”; `CN(C)CCC(c1ccccc1)c1ccccn1` (stereo not given): “inactive”. Under `Cc1ccc(N(C)C)cc1` stands “inactive”. Regarding `CC(=O)c1ccccc1`, the call was inactive. For `OCCOCCOCCO`, the compound was called inactive. Turning to `CCCCCC/C(C=O)=C\c1ccccc1`, the outcome was inactive. As to `c1ccc(OCCOc2ccccc2)cc1`, the compound was classed as inactive. `CCCCCCOCCO`: the outcome was inactive. For `O=C(O)[C@H](O)[C@@H](O)[C@H](O)[C@H](O)CO`, the call was inactive. For `CN(C)CCC(c1ccc(Cl)cc1)c1ccccn1` (stereo not given), the compound was called inactive. Under `O=C(O)c1cc(C(=O)O)cc(S(=O)(=O)O)c1` stands “inactive”. Under `Cc1ccc(S(N)(=O)=O)cc1` stands “inactive”; under `CC(=O)Nc1ccccc1`, “inactive”; under `OCC(CO)(CBr)CBr`, “inactive”.

In the case of `CC1=CCC2CC1C2(C)C` (stereo not given), the outcome was inactive.

`CCCCCCCCCCCCCCCO`: the call was inactive. Under `CCN(CC)CCCC(C)Nc1ccnc2cc(Cl)ccc12` (stereo not given) stands “inactive”.

Turning to `CCc1cccc(C)c1N`, the compound was classed as inactive. Next, `c1c[nH]cn1`: “inactive”.

For the compound `O=C(O)CC(C(=O)O)C(CC(=O)O)C(=O)O` (stereo not given), the call was inactive. As for `O=C(CC(C(=O)OC1CCCCC1)S(=O)(=O)O)OC1CCCCC1` (stereo not given), the compound was called inactive. Under `O=C(O)c1cc(=O)c2c(OCC(O)COc3cccc4oc(C(=O)O)cc(=O)c34)cccc2o1` stands “inactive”; under `O=C=NCCCCCCN=C=O`, “inactive”; under `Nc1ccccc1[N+](=O)[O-]`, “inactive”. Consider `Cc1ccc2oc(=O)ccc2c1`, for which the compound was called inactive. In the case of `C=CCOC(=O)c1ccccc1C(=O)OCC=C`, the result was inactive. Next, `C#CCN(C)Cc1ccccc1`: “inactive”.

Consider `ON=C1CCCCC1`, for which the call was inactive. Next, `CC(=O)CC(=O)Nc1ccccc1C`: “inactive”.
